Measured values from PubChem BioAssay AID2069 (Sanford-Burnham Center for Chemical Genomics, 2009).
In all, about 1,200 compounds went through this assay and about 210 (18%) were called active. No stated cut-off is given here; in the data, active means inhibition above about 30%; inactive means the rest. Only a sample is shown.

Assay: HTRF signal interference by compounds, confirmation, artefact control for SUMOylation inhibitor project, biochemical, uHTS (AID 2069)
Conditions: HTRF interference counterscreen, fluorescence, at 35 µM, hits give high values

SMILES | inhibition
COc1ccc(S(=O)(=O)C(C#N)c2nc3ccccc3nc2N2CCCC(C)C2)cc1 (centres undefined) | 13.2% (inactive)
CC1=NN(c2ccc(Br)cc2)C(=O)/C1=C/c1cccs1 | -19.8% (inactive)
C=CCn1c(NS(=O)(=O)c2ccccc2)c(S(=O)(=O)c2ccc(C)cc2)c2nc3ccccc3nc21 | 23.6% (inactive)
NC(=O)c1ccc(N=C2C(=O)Nc3ccc([N+](=O)[O-])cc32)cc1 | -4.65% (inactive)
Cc1ccc2c(SCC(=O)NCc3ccco3)nc(-c3ccc(F)cc3)nc2c1 | -4.7% (inactive)
O=C(Nc1nnc(-c2ccccc2)o1)c1nc2ccccc2s1 | 11.1% (inactive)
COc1ccc(CNC(=O)c2c(C)oc3c2C(=O)c2ccccc2C3=O)cc1 | 5.35% (inactive)
COc1ccc(OC)c2c1C(=O)c1ccccc1C2=O | 42.9% (active)
Cc1[nH][nH]c(=O)c1C(c1c(C)[nH][nH]c1=O)c1cn(Cc2ccc(F)cc2)c2ccccc12 | -43.9% (inactive)
CCN(CC)C(=O)C1CCCN(C(=O)Nc2ccc3nsnc3c2)C1 (centres undefined) | 17.5% (inactive)
COCCCNC(=O)c1c(N)n(-c2ccccc2)c2nc3ccccc3nc12 | 33.6% (active)
Fc1ccc(NC(=S)Nc2ccc3nccnc3c2)cc1 | 7.9% (inactive)
CCCNC(=O)c1ccc2c(=O)c(O)c(-c3ccsc3)[nH]c2c1 | 46.5% (active)
O=C(N/N=C/c1ccc([N+](=O)[O-])o1)c1cc(-c2ccc(-c3ccccc3)cc2)nc2ccccc12 | 4.6% (inactive)
CC1=NN(c2ccc(C(=O)O)cc2)C(=O)/C1=C\c1ccc(OC(=O)c2cccs2)cc1 | 12.1% (inactive)
CC1=C(C(=O)Nc2ccccc2)C(c2ccc(C)cc2)N=C(Nc2nc3ccccc3o2)N1 (centres undefined) | 10.2% (inactive)
CCOC(=O)c1c2ccc(OCC(=O)NN)cc2n2ccccc12 | 29.6% (inactive)
S=c1[nH]nc(-c2cc(-c3ccccc3)n[nH]2)n1/N=C/c1c(Cl)cccc1Cl | 6.95% (inactive)
Nc1c(C(=O)Nc2ccccc2)sc2nc(-c3ccco3)ccc12 | 50.1% (active)
COC(=O)c1scc(C)c1NC(=O)C(Cl)c1ccccc1 (centres undefined) | 0.85% (inactive)
O=C(CSc1nnc(SCc2ccccc2)s1)N/N=C/C=C\c1ccco1 | 3.25% (inactive)
CCOC(=O)CCc1c(C)c(C#N)c2[nH]c3ccccc3n2c1=O | 2.5% (inactive)
O=C(O)c1ccc(/C=N/NC(=O)c2ccc(CN3c4cccc5cccc(c45)S3(=O)=O)cc2)cc1 | 18.2% (inactive)

SMILES | inhibition
Cc1cccc2nc(-c3ccco3)c(Nc3ccc4c(c3)OCO4)n12 | -6.85% (inactive)
COc1ccc2c(c1)CC/C(=C\C=C\c1ccccc1)C2=O | 6.1% (inactive)
O=C1C(C2=NC(c3ccccn3)C3C(=O)N(c4ccc(Cl)cc4Cl)C(=O)C23)=C(O)c2ccccc21 (centres undefined) | 2.95% (inactive)
Cc1c(C)c2cc(Cl)c(O)c(CN3CCN(C)CC3)c2oc1=O | 30.6% (active)
CCc1ccc(OCC(=O)N/N=C2\CC(=O)c3ccccc32)cc1 | -2.45% (inactive)
C=CCc1cccc(/C=N/NC(=O)CNc2cccc3ccccc23)c1O | 4.7% (inactive)
NC1=NC(=O)/C(=C\c2ccco2)S1 | 16.6% (inactive)
O=[N+]([O-])c1ccc(-c2ccc(C=Nc3cccc4ccccc34)o2)cc1 | 11.9% (inactive)
Nc1c(C(=O)NCc2ccco2)c2nc3ccccc3nc2n1CCc1ccc(F)cc1 | 23.6% (inactive)
O=C(/C=C/c1ccco1)NC(=S)Nc1cc(-c2nc3ccccc3s2)ccc1Cl | 3.15% (inactive)
COc1ccccc1NC(=O)Cn1c(O)c(N=NC(=O)c2ccccc2O)c2ccccc21 | 2.2% (inactive)
COc1ccc(C2=NN(C(=O)CCCC(=O)O)C(c3cn(-c4ccccc4)nc3-c3ccccc3)C2)cc1 (centres undefined) | 4.9% (inactive)
CCN(C(=S)Nc1cc(S(=O)(=O)N2CCOCC2)ccc1Cl)c1cccc2ccccc12 | -26.1% (inactive)
O=C(NN1C(=O)CSC1=S)C(=O)NN1C(=O)CSC1=S | 32.4% (active)
CC1CCN(C2=C(NS(=O)(=O)c3ccc(Br)cc3)C(=O)c3ccccc3C2=O)CC1 | 7.4% (inactive)
Fc1cccc(Cl)c1C1Nc2cccc3cccc(c23)N1 | -14.8% (inactive)
Oc1ccc2ccccc2c1C=NCc1cn2ccsc2n1 | 0.1% (inactive)
O=[N+]([O-])c1cc(Cl)cc(/C=N/NC(=S)Nc2ccc(S(=O)(=O)N3CCOCC3)cc2)c1O | 80.5% (active)
CCN(CC)CCNS(=O)(=O)c1ccc2c3c(cccc13)C(=O)N2 | 47.2% (active)
CN(C)c1cccc2c(S(=O)(=O)N3CCCC3)cccc12 | 36.4% (active)
O=C(N/N=C/c1ccc([N+](=O)[O-])o1)c1cc2c(ccc3ccccc32)o1 | 20.9% (inactive)
COc1ccc(-n2nc3cc(C)c(N)c(Br)c3n2)cc1 | -14.3% (inactive)
C/C(=N\NC(=O)c1cc(O)cc(O)c1)c1ccc(NC(=O)Cc2ccccc2)cc1 | 25.6% (inactive)

SMILES | inhibition
Cn1c2ccccc2c2cnn(CC(=O)Nc3ccc(Cl)cc3)c(=O)c21 | 15.8% (inactive)
CCc1cc2c(=O)c(Oc3ccccc3F)c(C)oc2c(CN(C)C)c1O | 62.9% (active)
Cc1[nH][nH]c(=O)c1C(c1c(C)[nH][nH]c1=O)c1cn(Cc2cccc3ccccc23)c2ccccc12 | -32.7% (inactive)
COc1ccc(/C=N/Nc2cc(N3CCCC3)nc(N3CCCC3)n2)cc1 | 27.9% (inactive)
O=C(NNc1cc(N2CCCC2)nc(N2CCCC2)n1)c1ccc([N+](=O)[O-])cc1 | -2.1% (inactive)
C=CCn1c(N)c(C(=O)Nc2ccccc2)c2nc3ccccc3nc21 | 20.9% (inactive)
CCOC(=O)C1=C(C)NC(=O)CC1c1cc2c(cc1[N+](=O)[O-])OCO2 (centres undefined) | -4.35% (inactive)
CC(C)c1ccc(S(=O)(=O)/N=C2/C=CC(=O)c3ccccc32)cc1 | 11.3% (inactive)
O=C(/C=C/c1ccco1)NC(=S)NNC(=O)c1ccco1 | -18.9% (inactive)
O=C(/C=C\c1ccco1)c1ccc(NC(=O)c2ccco2)cc1 | 0.2% (inactive)
CC(=O)Nc1ccc2nc3ccccc3nc2c1 | 36.7% (active)
CCn1c2ccccc2c2c3ncc4cccn4c3ccc21 | 31.1% (active)
N#CC(c1nc2ccccc2nc1N1CCCC1)S(=O)(=O)c1ccccc1 (centres undefined) | 1.75% (inactive)
COc1ccc(-c2nc3c(c(SCC(=O)Nc4cccc(O)c4)n2)Cc2c(CO)cnc(C)c2O3)cc1 | -1.05% (inactive)
COc1ccc2nc3ccccc3nc2c1N | -67.2% (inactive)
NC(=O)CC(NC(=O)Cc1cccc2ccccc12)c1ccc(NCCc2ccccc2F)c([N+](=O)[O-])c1 (centres undefined) | 0.5% (inactive)
COCCn1c(-c2cccs2)csc1=Nc1cccnc1 | 3.35% (inactive)
Cc1cc(=O)oc2cc(OCc3ccc(C(=O)OCC(=O)Nc4ccc(N(C)C)cc4)cc3)ccc12 | 11.7% (inactive)
CCOc1ccc(/C=N/NC(=O)c2cc(-c3ccco3)nc3ccccc23)cc1 | 15.3% (inactive)
CCOC(=O)c1c(C)oc2c1C(=O)c1ccccc1C2=O | 1.65% (inactive)
O=c1[nH]cc(I)cc1I | -3.65% (inactive)
O=C(N/N=C/c1ccc(O)c2ncccc12)c1cccc(Br)c1 | -4.25% (inactive)
CCCc1cc(=O)oc2cc(OCC(=O)Nc3ccc(S(N)(=O)=O)cc3)ccc12 | 21.4% (inactive)

SMILES | inhibition
Cc1oc2c(c(C)cc3oc(=O)c(CC(=O)NCC(=O)NCC(=O)NCC(C)O)c(C)c32)c1C (centres undefined) | 47.8% (active)
O=C(Nc1cccnc1)c1cc2cc(Br)ccc2oc1=O | -1.65% (inactive)
Cc1oc2c(c(C)cc3oc(=O)c(CC(=O)N[C@H](C(=O)O)C(C)C)c(C)c32)c1C | 56.9% (active)
O=C(N/N=C/c1ccc(Cl)cc1)c1nc2ccc([N+](=O)[O-])cc2c(=O)[nH]1 | 8.95% (inactive)
CCOc1ccc(-n2c(SCC(=O)Nc3ccc(CC)cc3)nc3n[nH]c(C)c3c2=N)cc1 | 23.6% (inactive)
Cc1ccc2[nH]c3c(c2c1)CN(C(=O)CN1CCN(c2cccc(C)c2C)CC1)CC3 | 12.8% (inactive)
Cc1ccc(NC(=O)CN2C(=O)S/C(=C/c3ccc(O)c([N+](=O)[O-])c3)C2=O)cc1C | -1.6% (inactive)
CCOc1cc2c(C#N)c(N3CCCCC3)nc(N)c2c(N)n1 | 20.6% (inactive)
COc1cc(/C=C2/C(=O)N(c3ccccc3)N=C2C)ccc1OS(=O)(=O)c1ccccc1 | -23.2% (inactive)
COCCCn1c(C(=O)N2CC(C)OC(C)C2)cc2c(=O)n3ccccc3nc21 (centres undefined) | 46.4% (active)
COc1ccc(/C=C2/C(=O)N(c3ccccc3)N=C2C)cc1OC | -0.35% (inactive)
Oc1ccccc1N=Cc1c(O)ccc2ccccc12 | -5.9% (inactive)
Cc1oc2c(c(C)cc3oc(=O)c(CC(=O)NCC(=O)NCC(=O)O)c(C)c32)c1C | 52.3% (active)
CCOC(=O)C1CCN(C2=C(NS(=O)(=O)c3ccc(Br)cc3)C(=O)c3ccccc3C2=O)CC1 | -7.95% (inactive)
Cc1ccc(NC(=O)c2ccccc2OCC(=O)Nc2cccc(Cl)c2C)nc1 | 7.7% (inactive)
COc1ccc2c(c1)Cc1sc(NC(=O)c3ccccc3)nc1-2 | 13.9% (inactive)
Cc1ccccc1NC(=O)CN1C(=O)S/C(=C\c2ccc(-c3cc(C(=O)O)ccc3C)o2)C1=O | 28.9% (inactive)
Cc1[nH]n(-c2ccccc2)c(=O)c1/C=N/N(C)c1ccccc1 | -31.9% (inactive)
COc1ccc(/C=N/N=C2/CC(C)(C)Cc3n[nH]c(=O)cc32)cc1 | 0.85% (inactive)
O=C1/C(=C/c2ccco2)Oc2c1ccc(O)c2CN1CCCCC1 | 37.6% (active)
